High-throughput results (PubChem)
This is a sample that favours compounds with a hit; in the whole collection about 6% have one here.
Tau fibril ThT = blocks human tau fibril formation measured by thioflavin T; P10636; recombinant tau K18 P301L, heparin-induced fibrillization, ThT fluorescence; Potency, µM (series often up to 57.4 µM), without a hit: top-dose activity, negative = inhibition, usual class: inhibitors; hit rate 2.1% among 270,000; further: nearly all actives have a fitted effect of over 55% in size
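Aggregation was driven by heparin (20 uM final) acting on recombinant tau […] bearing P301L in 100 mM sodium acetate pH 7; fibrils were detected with Thioflavin T.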
Sfp PPTase inh = Sfp phosphopantetheinyl transferase inhibition; hit rate 3.5% among 310,000; Q9F4F7; Potency, µM, for the others: largest response in the series, negative = inhibition, most hits filed as inhibitors; Biochemical Sfp PPTase activity, qHTS;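 further: the enzyme is Sfp with the accession as filed and its product quenches rhodamine fluorescence; 0% = enzyme reaction without inhibitor and -100% = no enzyme wells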
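Fluorescence-quenching assay with 15 nM Sfp, 5 uM rhodamine-CoA and 12.5 uM BHQ-2-labelled ybbR peptide in pH 7.6 Hepes/MgCl2 buffer. Enzyme was pre-incubated with compound for 15 min at room temperature. Rate was taken from the 30-min fluorescence change (525/598 nm).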
PLK1 PBD block = PLK1 (human) polo-box domain binding inhibition. Plk1 PBD binding of FITC phosphopeptide, fluorescence polarization. Potency, µM, for inactives: max response, negative = inhibition, usual class: inhibitors. hit rate 2.8% among 360,000; further: series mostly up to about 57 µM; nearly all actives have a fitted effect of over 65% in size
Target sequence (P53350 whole entry, looked up, the tested form may be a part): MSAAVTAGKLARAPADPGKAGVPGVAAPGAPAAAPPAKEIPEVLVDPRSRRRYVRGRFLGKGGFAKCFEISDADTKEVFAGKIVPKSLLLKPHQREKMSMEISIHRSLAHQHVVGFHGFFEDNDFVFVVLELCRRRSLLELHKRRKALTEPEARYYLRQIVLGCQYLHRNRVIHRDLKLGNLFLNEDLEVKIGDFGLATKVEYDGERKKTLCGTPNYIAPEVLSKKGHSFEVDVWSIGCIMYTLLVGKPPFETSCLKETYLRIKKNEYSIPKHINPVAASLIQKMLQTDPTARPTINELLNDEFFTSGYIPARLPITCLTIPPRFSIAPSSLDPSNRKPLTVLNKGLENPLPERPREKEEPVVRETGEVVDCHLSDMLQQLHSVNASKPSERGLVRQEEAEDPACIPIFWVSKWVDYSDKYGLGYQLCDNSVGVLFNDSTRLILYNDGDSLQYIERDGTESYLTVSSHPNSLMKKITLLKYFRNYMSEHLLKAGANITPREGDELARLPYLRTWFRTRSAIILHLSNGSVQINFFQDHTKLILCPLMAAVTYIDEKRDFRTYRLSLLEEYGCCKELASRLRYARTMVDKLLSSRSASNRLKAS
Tau fibril FP = inhibitors of human tau fibril formation; P10636; K18 P301L tau heparin fibrillization, Alexa594 FP, 6 h; Potency, µM (series often up to 57.7 µM), inactives show at the top dose activity, negative = inhibition, actives largely listed as inhibitors; hit rate 0.39% among 280,000; further: nearly all actives have a fitted effect of over 55% in size
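Quantitative HTS format: compounds meet 15 uM recombinant K18 P301L tau and Alexa 594-tau tracer in 100 mM sodium acetate pH 7; 20 uM heparin triggers fibrillization at 37 C over 6 hr; FP gives the signal.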
Tau fluor counter = counter-screen for tau fibril formation inhibitors; tau K18 P301L Alexa594 fluorescence, heparin fibrillization; Potency, µM (top dose mostly 57.7 µM), inactives show at the highest dose activity change, negative = decrease; hit rate 0.93% among 280,000; AID 1463; further: nearly all actives have a fitted effect of over 55% in size
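Human tau K18 P301L (15 uM unlabeled, 0.24 uM Alexa 594-labeled) in 100 mM sodium acetate pH 7 with 20 uM heparin, 6 hr at 37 C. ThT 30 uM added, 1 hr ambient; Alexa 594 FP and total fluorescence read at 555/632 nm.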
VDR inhibitor = vitamin D3 receptor (human) inhibition | P11473 | hit rate 0.93% among 400,000 | AID 504847 | VDR-SRC2-3 peptide fluorescence polarization, 2 h | Potency, µM, for the others: max response, negative = inhibition, actives largely listed as inhibitors
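The screen uses fluorescence polarization to detect compounds that interfere with recruitment of the SRC2-3 coactivator peptide to VDR; plates are read after 2 h at room temperature.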
* hit, by the source's call; ? = inconclusive; . = no result shown; ! = not confirmed by another sample; [ ] = another dose, or the depositor's remark. The call rests on the fitted dose curve; in most records, active means well fitted curve in the direction sought with a large enough effect; inconclusive means small, poorly fitted or top-dose-only effect, or another doubt; inactive means no such curve, though single readings can be large; an effect the other way counts as inactive or inconclusive. Unless noted, on the % scale 0 is the no-effect control and ±100 the full control effect; potency means the concentration at half of the fitted maximal effect.

SMILES	Tau fibril ThT	Sfp PPTase inh	PLK1 PBD block	Tau fibril FP	Tau fluor counter	VDR inhibitor
COC(=O)CCCC1=CC2=CC(=O)C(C)(OC(=O)CCc3ccccc3)C(=O)C2=CO1 (centres undefined)	25µM*!	-22%	?	?	?	-5%
Cn1ncc2c(Nc3ccc(Br)cc3)nc(Nc3ccc(Br)cc3)nc21	?	12%	-12%	10µM*	?	19%
O=C(Nc1ccc(-c2nc3cc(Cl)ccc3o2)cc1)c1cc(Br)ccc1Cl	-11%	.	.	-9%	-28%	-15%
CC(=O)N1c2ccc(S(=O)(=O)NCCC(=O)N3CCCC(C)C3)cc2CC1C (centres undefined)	.	23%	24µM*	.	.	?
Cc1cc(SCC(=O)c2ccc(O)c(O)c2)n2nc(C)c(-c3ccccc3)c2n1	?	0%	-8%	-4%	11µM*[quencher]	-3%
Fc1ccc(Cn2nnnc2C(c2cccs2)N2CCN(C3CCCCC3)CC2)cc1 (centres undefined)	-5%	9%	6%	6%	-2%	-10%
Cc1ccc2[nH]cc(CCNC(=O)/C=C/c3ccco3)c2c1	-16%	6%	2%	10%	-11%	-1%
COc1cc(/C=N/N=C2\CC3CCC2(C)C3(C)C)ccc1O (centres undefined)	-1%	0%	-13%	6%	-9%	-10%
Cc1ccc(C)c(NC(=S)c2nc3ccccc3s2)c1	-19%	?	8.4µM*	1%	-7%	9%
O=C(Nc1ccccc1)c1ccc[nH]1	3%	20%	19µM*	-8%	1%	?
CC(=O)n1nc(-c2ccc(Cl)cc2)nc1NCc1ccco1	-5%	4%	21µM*	-2%	-8%	?
CC(=O)N1c2ccc(S(=O)(=O)N3CCCC3)cc2CC1C(=O)Nc1cc(C)cc(C)c1 (centres undefined)	.	11%	10%	.	.	14%
COc1ccc(NC(=O)CN2C(=O)/C(=C3\SC(=S)N(CCC(=O)O)C3=O)c3ccccc32)cc1	.	12%	11µM*	.	.	-13%
C#CCOc1ccccc1CNC1CCN(Cc2ccccc2)CC1	.	79µM*	-15%	.	.	-6%
COc1cc(OC)c(NS(=O)(=O)c2cc(-c3cnc(C)o3)ccc2OC)cc1Cl	-17%	.	.	1%	-27%	5%
C[C@@H]1CN([C@H](C)CO)C(=O)CCCn2nncc2CO[C@H]1CN(C)S(=O)(=O)c1ccccc1F	.	.	-17%	.	.	.
CC(=O)Sc1nc(-c2ccccc2)[nH]c1S(=O)(=O)c1ccc(C)cc1	28µM*	2.5µM*	3µM*	40µM*	-30%	?
COc1ccc(-c2nnc(SCC(=O)NNC(=O)Cc3ccccc3)n2C)cc1OC	1%	-1%	27µM*	0%	3%	40µM*
O=c1c2c(nc3cc(-c4ccc(F)cc4)[nH]n13)CCCC2	-3%	12%	-9%	-4%	2%	3%
Cc1ccc(C(=O)NNC(=S)Nc2cccc(Cl)c2Cl)cc1[N+](=O)[O-]	25µM*	-10%	?	7%	?	4%
COc1cc(-c2nc(CN3CCCN(C(=O)c4ccco4)CC3)c(C)o2)ccc1F	9%	12%	30µM*	-6%[2.34 µM]	18%	-12%
O=C(COC(=O)c1ccc2c(c1)C(=O)N(c1cccc3ncccc13)C2=O)c1ccc(Cl)cc1	?	28µM*	-7%	-1%	-13%	-1%
Cc1c(C(=O)N(Cc2ccco2)Cc2ccccc2Cl)oc2ccc(F)cc12	?	.	.	-10%	-22%	0%
O=S(=O)(Nc1ncnc2sc3c(c12)CCC3)c1ccc2ccccc2c1	?	16%	34µM*	?	-25%	19%
N#CC1=C(c2ccccc2)/C(=C/c2ccccc2)OC1=O	-25%	?	1.1µM*	8%	?	?
SMILES	Tau fibril ThT	Sfp PPTase inh	PLK1 PBD block	Tau fibril FP	Tau fluor counter	VDR inhibitor
CCCOc1ccc(N2C(=O)CC(N(CCC)C(=O)CCC(=O)O)C2=O)cc1 (centres undefined)	-9%	-4%	-6%	-1%	2%	1%
CC(C)C1C(c2ccccc2)NC(c2ccccc2)CC1(O)c1ccc(F)cc1 (centres undefined)	-8%	56µM*	2%	-5%	-19%	-3%
O=C(CN1C(=O)CCSc2ccccc21)Nc1ccc2c(c1)OCO2	-4%	-1%	-5%	2%	-4%	9%
COc1ccc(C=O)c(OC)c1	-3%	9%	-10%	-5%	10%	9%
CCOC(=O)c1[nH]c2ccccc2c1NC(=O)c1ccc(OC(C)C)cc1	-12%	.	.	-1%	?	-4%
CCCn1c(CNc2ccccc2O)nc2ccccc21	28µM*	?	-12%	?	?	-11%
Cc1ccc(NC(=O)CN2C(=O)/C(=C3\SC(=S)N(C4CCS(=O)(=O)C4)C3=O)c3ccccc32)cc1 (centres undefined)	-13%	-3%	-11%	5%	-20%	-4%
CN(C)c1ccc(/C=C/c2cccc[n+]2[O-])cc1	-4%	8%	13%	2%	-4%	-15%
CC1=NN(c2nc(-c3ccc(Cl)cc3)cs2)C(=O)C1	11µM*	5%	?	-1%	?	-13%
CCc1c(C)nc(N2CCN(c3ccc(Cl)cc3)CC2)[nH]c1=O	.	14%	24µM*	.	.	?
Fc1ccc(-n2c(-c3ccco3)n[nH]c2=S)cc1	.	79µM*	-7%	.	.	3%
CN(C)c1ccc(/C=C/C(=O)c2ccc(O)cc2)cc1	.	.	64%	.	.	2%
Clc1ccc(CSc2nnc(-c3cccnc3)n2Cc2ccco2)c(Cl)c1	?	35µM*	-27%	2%	2%	-13%
C#CCOCCOCCOCCNc1nc(N2CCN(C(=O)[C@H](CO)n3cc([C@@H](N)C(C)C)nn3)CC2)nc(N2CCN(C(=O)[C@H](CO)n3cc([C@@H](N)C(C)C)nn3)CC2)n1	.	.	1%	.	.	-25%
Cc1[nH]c(=S)c(C#N)c(-c2ccco2)c1C(=O)N(C)C	-16%	10µM*	-21%	-4%	-3%	1%
COc1ccc(OCC(=O)Nc2nc3c(s2)CCCC3)cc1	.	3%	-20%	.	.	-7%
C/C(=C\c1cccc(Cl)c1Cl)C(=O)c1c(C)cc(C)[nH]c1=O	.	18%	-2%	.	.	-5%
Cc1ccc(-n2nc(C)c3c2OC(N)=C(C#N)C3c2ccc(C)o2)cc1 (centres undefined)	5µM*	?	-25%	?	?	-43%
